{
  "source": "PubChem BioAssay AID1347156",
  "about": "(National Center for Advancing Translational Sciences (NCATS), 2019)",
  "note": "Records with an inconclusive call do not appear. Calls of active or inactive are those of the source. The call rests on the fitted dose curve; in most records, active means well fitted cell-killing curve with a large enough effect; inconclusive means small, poorly fitted or top-dose-only effect; inactive means flat fitted curve, though single readings scatter. On the % scale 0 is the no-effect control and ±100 the full control effect; potency means the concentration at half of the fitted maximal effect.",
  "data": [
    {"test": "DAPI mCherry counterscreen qHTS for Zika virus inhibitors; further: nearly all actives have a fitted effect of over 55% in size", "details": "Vero cells, DAPI nuclear count cytotoxicity, imaging 48-72 h, infected with Zika reporter virus, MOI 1; series mostly up to 32.6 µM; activity change, negative = cell loss: at the top concentration", "from_the_text": "Assay Submitters (PI): Avindra Nath, Ph.D., National Institute of Neurological Disorders and Stroke (NINDS), Bethesda, MD Radhakrishnan Padmanabhan, Ph.D., Georgetown University (GU), Washington D.C. Zika Virus causes congenital defects, including microcephaly and is associated with Guillain-Barre syndrome, eningoencephalitis and myelitis in infected adult. […] Using a target-based approach, we hope to establish a screening paradigm to uncover novel, cell-active NS2B-NS3 protease (Zika Virus) specific inhibitors from NCATS' collection of small molecules using qHTS. […] Four assay panel was created to identify potential Zika Virus inhibitors. Namely, (1) GU unlinked NS2B-NS3 AMC tagged protease qHTS, (2) GU unlinked NS2B-NS3 Rhodamine tagged protease qHTS, (3) NINDS linked NS2B-NS3 AMC tagged protease qHTS, (4) NINDS linked NS2B-NS3 Rhodamine tagged protease qHTS. Active compounds were re-acquired and re-screened to confirm inhibition. Inhibitors were further screened against various confirmatory and counterscreens in dose response format. […] A DAPI (mCherry counterscreen) which determine Vero cell cytotoxicity was used to exclude false positive compounds. […] Early Translation Branch (ETB) National Center for Advancing Translational Sciences (NCATS), Rockville, MD National Institute of Health (NIH), Bethesda, Maryland\n384 well ZIKV-mCherry & mCherry DAPI counterscreen: We have developed a new orthogonal imaging assay in 384-well plate format, which uses recombinant virus ZIKV-mCherry in Vero cells. Briefly, 30 microL of Vero cells derived from a green monkey cell line, were dispensed by Multidrop Dispenser into a clear solid bottom black 384 well plate (ultracarrier, Perkin Elmer LifeSciences) at a concentration of 5,000 cells per well. The plate was incubated overnight in a CO2 incubator at 37 degrees C. Compounds were delivered as a 126 nL DMSO solution by Kalypsys pintool transfer. Following compound transfer, 10 microL of ZIKV-mCherry was added at an MOI of 1 and incubated in a CO2 incubator for 48-72 hrs at 37 degrees C. After sufficient incubation of infected cells in test plates, 8 microL of 32% PFA was dispensed into assay plates to fix cells and incubated for 20 min at room temperature. Plates were washed 3 times with PBS using BioTek EL406 microplate washer/dispenser. After washing, 30 microL of PBS with 0.01% TX-100 containing Hoechst dye was dispensed into the each well of the plates for nuclear staining. 384-well plates were imaged on an automated, widefield high content imager (INCell 2200, GE Healthcare) using a 10x/0.45 NA lens and standard DAPI (nuclear stain) and mCherry (cy5) excitation and emission filters. The TIFFs were quantitated using the canned Multi Target Analysis protocol (GE Investigator Workstation software v3.7.2). Briefly, nuclei from the DAPI channel were identified using top hat segmentation and a sensitivity setting of 96 and minimum size area of 35 microm2. A recombinant Zika viral infection was monitored in the Cy5 channel (cells) using a 2 microm collar dilation from the nuclear bitmap. mCherry objects with an average nuclear RFU intensity above 450 (3 stdev above mean negative control wells) were considered \"mcherry positive\" and data was analyzed by percent infection rate.", "values": [
      {"smiles": "CCCCCCCOc1cc2c(cc1/C(C)=C/c1ccc(C(=O)O)cc1)C(C)(C)CCS2(=O)=O", "Potency": "15.8 µM (active)"},
      {"smiles": "COc1cc(C)c(C(=O)OC2C(C)OC(OC3CCC(C)C4C3C=C(C)C3/C(C)=C\\CC/C(C)=C/C5(C)C=C(C(=O)O)C(C)CC56OC(=O)/C(=C(\\O)C34C)C6=O)C(O)C2O)c(OC)c1", "note": "(stereo not given)", "activity change, negative = cell loss": "-11.1% [at 8.16 µM] (inactive)"},
      {"smiles": "Oc1cc2ccccc2c2ccccc12", "Potency": "10 µM (active)"},
      {"smiles": "CCOc1nc2cccc(C(=O)OC(C)OC(=O)OC3CCCCC3)c2n1Cc1ccc(-c2ccccc2-c2nn[nH]n2)cc1", "note": "(stereo not given)", "Potency": "15.8 µM (active)"},
      {"smiles": "CCCCCCCCc1ccc(CCC(N)(CO)CO)cc1", "Potency": "10 µM (active)"},
      {"smiles": "COc1cccc(-n2nc(C(=O)O)cc2-c2ccc(C3CCCCC3)c(Cl)c2)c1", "Potency": "35.5 µM (active)"},
      {"smiles": "O=C(Nc1c(C(=O)O)oc2ccccc12)c1ccc(C(F)(F)F)cc1", "activity change, negative = cell loss": "-19.9% (inactive)"},
      {"smiles": "O=C(Nc1cccc(C(=O)OCc2cc(=O)n3nc(C4CC4)sc3n2)c1)c1cccc(Cl)c1", "activity change, negative = cell loss": "-11.2% (inactive)"},
      {"smiles": "O=C(Nc1ccc(C(=O)OCc2cc(=O)n3c4c(sc3n2)CCCC4)cc1)c1ccc(F)cc1", "activity change, negative = cell loss": "-5.72% (inactive)"},
      {"smiles": "N#CC1C(=O)Nc2scc(-c3ccc(-c4ccccc4O)cc3)c2C1=O", "note": "(stereo not given)", "Potency": "8.91 µM (active)"},
      {"smiles": "CC(C)c1ccc2c(c1)c(SC(C)(C)C)c(CC(C)(C)C(=O)O)n2Cc1ccc(Cl)cc1", "Potency": "11.2 µM (active)"},
      {"smiles": "CC1(C)CCC(C)(C)c2cc3c(cc21)Sc1ccccc1N=C3c1ccc(C(=O)O)cc1", "Potency": "8.91 µM (active)"},
      {"smiles": "COc1ccc2c(c1)Oc1nc(-c3ccc(C)s3)nc(SCC(=O)Nc3cccc(C(=O)O)c3)c1C2", "activity change, negative = cell loss": "-10.7% (inactive)"},
      {"smiles": "CCCCc1nn2c(=O)cc(COC(=O)c3ccc(NC(=O)c4ccccc4Cl)cc3)nc2s1", "Potency": "22.4 µM (active)"},
      {"smiles": "O=C(OC1Cc2c(O)cc(O)cc2OC1c1cc(O)c(O)c(O)c1-c1c(C2Oc3cc(O)cc(O)c3CC2OC(=O)c2cc(O)c(O)c(O)c2)cc(O)c(O)c1O)c1cc(O)c(O)c(O)c1", "note": "(stereo not given)", "activity change, negative = cell loss": "-10.6% (inactive)"},
      {"smiles": "O=C(O)COc1ccccc1C1Nc2ccccc2-c2nnc(SCc3ccc(Cl)cc3)nc2O1", "note": "(stereo not given)", "activity change, negative = cell loss": "-15% (inactive)"},
      {"smiles": "O=C1c2c(O)ccc([N+](=O)[O-])c2C(=O)c2c([N+](=O)[O-])ccc(O)c21", "Potency": "39.8 µM (active)"},
      {"smiles": "Oc1c(Cl)cc(Cl)cc1Sc1cc(Cl)cc(Cl)c1O", "activity change, negative = cell loss": "-7.24% (inactive)"},
      {"smiles": "CC(=O)Nc1ccc(S(=O)(=O)O)c2cc(S(=O)(=O)O)c(N=Nc3ccc(N=Nc4ccc(S(=O)(=O)O)cc4)c4ccc(S(=O)(=O)O)cc34)c(O)c12", "activity change, negative = cell loss": "-5.95% (inactive)"},
      {"smiles": "O=C(O)COc1ccc(-c2nccc3c2C(=O)N(Cc2cccc(C(F)(F)F)c2)CC(COc2ccc4cnccc4c2)O3)cc1", "note": "(stereo not given)", "activity change, negative = cell loss": "-13.5% (inactive)"},
      {"smiles": "CCOc1ccc(-c2ccc(Cn3c(CC(C)(C)C(=O)O)c(SC(C)(C)C)c4cc(OCc5ccc(C)cn5)ccc43)cc2)cn1", "Potency": "17.8 µM (active)"},
      {"smiles": "Cc1c(C)n(Cc2ccc(-c3ccccc3C(=O)O)cc2)c2ccc(C(=O)N[C@@H](C)c3ccc([N+](=O)[O-])cc3)cc12", "Potency": "35.5 µM (active)"},
      {"smiles": "Cc1cc(C)cc(C(=O)N(C)[C@H](Cc2ccc(-c3ccccc3)cc2)C(=O)N[C@@H](Cc2c[nH]c3ccccc23)C(=O)O)c1", "Potency": "8.91 µM (active)"},
      {"smiles": "CC(C)(Sc1ccc(CCN(CCCCC2CCCCC2)C(=O)NC2CCCCC2)cc1)C(=O)O", "Potency": "14.1 µM (active)"},
      {"smiles": "CC(C)C[C@H](C(=O)O)c1cc(-c2ccc(C(F)(F)F)cc2)cc(-c2ccc(C(F)(F)F)cc2)c1", "Potency": "11.2 µM (active)"},
      {"smiles": "O=C(NCc1ccccc1Cl)c1ccc2c(O)c(S(=O)(=O)c3ccccc3)c(=O)[nH]c2c1", "activity change, negative = cell loss": "-8.67% (inactive)"},
      {"smiles": "O=C(COc1ccccc1C(=O)OCC(=O)Nc1cccc2ccccc12)Nc1ccc(Br)cc1", "activity change, negative = cell loss": "-6.19% (inactive)"},
      {"smiles": "Cc1cc(N2CCOCC2)cc2[nH]c(-c3c(NC[C@@H](O)c4cccc(Cl)c4)cc[nH]c3=O)nc12", "Potency": "12.6 µM (active)"},
      {"smiles": "CCC(=O)O[C@H]1[C@H](O[C@@H]2[C@@H](C)[C@H](O[C@H]3C[C@@](C)(OC)[C@@H](O)[C@H](C)O3)[C@@H](C)C(=O)O[C@H](CC)[C@@](C)(O)[C@H](O)[C@@H](C)C(=O)[C@H](C)C[C@@]2(C)O)O[C@H](C)C[C@@H]1N(C)C", "Potency": "35.5 µM (active)"},
      {"smiles": "CC(=O)N1c2ccc(-c3ccc(C(=O)O)cc3)cc2C(Nc2ccc(Cl)cc2)CC1C", "note": "(stereo not given)", "Potency": "1 µM (active)"},
      {"smiles": "Nc1ncnc2c1ncn2[C@@H]1O[C@H](CSCC[C@H](N)C(=O)O)[C@@H](O)[C@H]1O", "activity change, negative = cell loss": "-6.03% (inactive)"},
      {"smiles": "COc1cc(C2Nc3ccccc3-c3nnc(SCc4ccc(Cl)cc4)nc3O2)ccc1OCC(=O)O", "note": "(stereo not given)", "activity change, negative = cell loss": "-19.4% (inactive)"},
      {"smiles": "Cc1nc(N=Nc2ccc(S(=O)(=O)O)cc2S(=O)(=O)O)c(COP(=O)(O)O)c(C=O)c1O", "activity change, negative = cell loss": "-11.3% (inactive)"},
      {"smiles": "CCOC(=O)c1cccc(NC(=O)CSc2ncc3c(n2)-c2ccc(Cl)cc2N(Cc2ccccc2)S3(=O)=O)c1", "activity change, negative = cell loss": "-13.5% (inactive)"},
      {"smiles": "C/C=C/C=C/C=C/C(=O)O[C@@H]1[C@@H](OC)C2=C(C(=O)N(C(CCC(=O)O)C(=O)O)C2)[C@@]2(C)CCCC(C)(C)[C@H]12", "note": "(stereo not given in full)", "activity change, negative = cell loss": "-13.5% [at 16.3 µM] (inactive)"},
      {"smiles": "CC(C)=CCc1c2c(c3occ(-c4ccc(O)c(O)c4)c(=O)c3c1O)C=CC(C)(C)O2", "Potency": "8.91 µM (active)"},
      {"smiles": "CCOc1ccc(-c2cc(NC(=O)c3c(F)cccc3F)c(C(=O)O)s2)cc1", "Potency": "5.01 µM (active)"},
      {"smiles": "CC(=O)C(N=Nc1ccc(S(=O)(=O)Nc2ccccn2)cc1)C(=O)Nc1ccc(Cl)cc1", "note": "(stereo not given)", "activity change, negative = cell loss": "-15.2% (inactive)"},
      {"smiles": "CCCCc1nn2c(=O)cc(COC(=O)c3ccc(NC(=O)CCc4ccccc4)cc3)nc2s1", "activity change, negative = cell loss": "-3.78% (inactive)"},
      {"smiles": "Cc1oc2c(cc(NS(=O)(=O)c3ccc(Br)cc3)c3ccccc32)c1C(=O)OCc1ccccc1", "activity change, negative = cell loss": "-18.7% (inactive)"}
    ]}
  ]
}
